Inconclusive results are not listed. Activity calls are given as the source filed them. Unless noted, calls come from the whole dose curve; as a rule, active = well fitted curve in the direction sought with a large enough effect; inconclusive = small, poorly fitted or top-dose-only effect, or another doubt; inactive = no such curve, though single readings can be large; an effect the other way counts as inactive or inconclusive.
Assays:
[1] = biological target: Lysosomal acid glucosylceramidase (Homo sapiens) (UniProt P04062); assay: Glucocerebrosidase-p2 (AID 348; in the data active = potency below about 10 µM; note: potency is the fitted concentration of half-maximal effect); conditions: purified GBA, blue fluorogenic substrate, 40 min
In short: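 Compounds titrated from 0.6 nM upwards against 0.2 nM enzyme in pH 5.9 citric acid/KH2PO4, taurocholate, tween-20; blue fluorogenic substrate 80 uM, 40 min room temperature, stopped and read Ex 365/Em 440 for AC50.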

[2] = AP1 Signaling Pathway (AID 357; active = well fitted curve in either direction with a large enough effect, not every such curve was filed as active; note: % is set by controls: 0 for no effect and ±100 for the full control effect); conditions: ME-180 AP-1-bla reporter, EGF-induced, beta-lactamase ratio, 5 h; series mostly up to 17.2 µM
In short: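 ME-180 cells with beta-lactamase reporter under AP-1 response element, stimulated with EC50 EGF; compounds tested in titration series, 5 h at 37 °C. CCF4 substrate added 2.5 h at room temperature; 460/530 nm emission ratio gave %activity and AC50.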

[3] = biological target: Cytochrome P450 1A2 (Homo sapiens) (UniProt P05177); assay: p450-cyp1a2 (AID 410; calls by dose curve;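 note: -100% = full effect of reference inhibitor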); conditions: recombinant CYP1A2, luciferin-ME demethylation, luminescence; series mostly up to 25.6 µM
In short: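 20nM CYP1A2 with 100uM Luciferin-ME (at Km) in 100mM KPO4; compound preincubated 10 min, NADPH regeneration added, 60 min at room temperature. Luciferin quantified by luminescence after detection reagent; normalized to 57 uM furafylline.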

[4] = NFAT Signaling Pathway (AID 444; active = well fitted curve in either direction with a large enough effect, not every such curve was filed as active;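 note: carbachol stimulus at about its EC50 of 1 µM final; % is set by controls: 0 for no effect and ±100 for the full control effect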); conditions: Jurkat NFAT-bla M1, carbachol, beta-lactamase ratio, 5 h; at 7.69 µM (top of the series)
In short: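 Jurkat cells with NFAT-driven β-lactamase reporter and co-expressed M1 receptor, stimulated with carbachol (final 1 uM, ~EC50), compound titration, 5 h at 37 °C. CCF4 loaded 1 h at RT; 460/530 nm ratio gave %activity and AC50.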

[5] = biological target: Glucocorticoid receptor (Homo sapiens) (UniProt P04150); assay: GR-EFC Redistribution (AID 451; calls by dose curve; note: potency is the fitted concentration of half-maximal effect); conditions: CHO-K1 GR-EFC translocation, beta-gal luminescence, 2 h
In short: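 CHO-K1 cells expressing nuclear EA and GR-ED fragments of b-gal; compounds titrated up to 46 uM final, 2 h at 37 C. GR nuclear translocation read as complemented b-gal luminescence after 1 h RT detection.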

[6] = biological target: Mitogen-activated protein kinase 10 (Mus musculus) (UniProt Q61831); assay: JNK3 AlphaScreen Assay (AID 530; active = well fitted curve in either direction with a large enough effect, not every such curve was filed as active;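 note: kinase came from lysate of stimulated human HepG2 cells; signal reports phosphorylation of biotinylated GST-cJun 1-79 at Ser73 with 10 µM ATP; % is set by controls: 0 for no effect and ±100 for the full control effect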); conditions: JNK3 lysate, c-Jun phosphorylation; series mostly up to 57.1 µM
In short: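 Pre-activated (IL-1β/TNFα) JNK3 in HepG2 lysates phosphorylates biotin-GST-cJun(1-79), 10 uM ATP; anti-phospho-cJun(Ser73) AlphaScreen read at room temperature, pH 7.6 Tris buffer. Compounds pre-incubated 15 min as titrations.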

[7] = biological target: 3',5'-cyclic-AMP phosphodiesterase 4B (Homo sapiens) (UniProt Q07343); assay: qHTS Assay for Inhibitors of PDE-IV (AID 607; active = well fitted activation curve with a large enough effect in the main read-out, with a control signal flat, not every such curve was filed as active; note: % of control where 0% means no effect); conditions: HEK293 ACTOne CNG channel cells, membrane potential fluorescence; series mostly up to 22.9 µM
In short: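 The readout is membrane depolarisation from a cAMP-sensing CNG channel, detected with a potential dye at ex 535/em 590. Cells were HEK293-derived (endogenous PDE-IV) at 1000 cells/well, titrated up to 22.9 uM final.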

[8] = qHTS Assay for Lipid Storage Modulators (AID 1519; calls by dose curve); conditions: Drosophila S3 cells, BODIPY lipid droplet/cell ratio, laser cytometry, cells loaded with oleic acid; for activity change, negative = inhibition: at 57.5 µM (top of the series)
In short: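 Cells seeded at 5,000 per well were treated with compounds over a concentration series and loaded with oleic acid (400 uM, as added). Lipid droplet fluorescence (488 nm excitation, 500-530 nm channel) was read by laser-scanning cytometry and normalized to 20 uM Triacsin C.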

[9] = Primary qHTS for small molecule stabilizers of the endoplasmic reticulum resident proteome: Secreted ER Calcium Modulated Protein (SERCaMP) assay (AID 1508630); conditions: SH-SY5Y GLuc-SERCaMP (Gaussia luciferase released on ER calcium loss) secretion, thapsigargin, luminescence; series mostly up to 38.4 µM; note: % is set by controls: 0 for no effect and ±100 for the full control effect
In short: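 GLuc-SERCaMP-expressing SH-SY5Y cells, pretreated 16 h with compound, are challenged with thapsigargin to empty ER calcium stores; after 4 h, coelenterazine is added directly to the medium and luminescence is imaged.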

[10] = biological target: Cytochrome P450 3A4 (Homo sapiens) (UniProt P08684); assay: qHTS Assay for Inhibitors and Substrates of Cytochrome P450 3A4 (AID 884); conditions: recombinant CYP3A4, Luciferin-PPXE luminescence; series mostly up to 57.1 µM; note: % is set by controls: 0 for no effect and ±100 for the full control effect; nearly all actives have a fitted effect of over 50% in size
In short: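 20 nM human CYP3A4 with 25 uM Luciferin-PPXE (at KM) in 200 mM KPO4, preincubated 10 min with compound; NADPH regeneration started a 60 min RT reaction. Luciferin detected by luminescence, normalized to 57 uM ketoconazole as full inhibition.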

[11] = Confirmation and Secondary Assay for Modulators of Hemoglobin Beta Chain Splicing at IVS2 654 locus (AID 910); conditions: HeLa EGFP-654 splicing reporter, GFP fluorescence, 48 h; series mostly up to 46.1 µM;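 note: HeLa cells stably carrying EGFP split by mutant beta-globin IVS2-654 intron; % of control where 0% means no effect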
In short: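 HeLa cells stably expressing EGFP interrupted by β-globin IVS2-654 intron, seeded overnight in Opti-MEM/2% FCS, then treated 2 days at 37 °C. Restored splicing read as total peak GFP intensity per well by laser scanning cytometry (488 nm excitation, 500–520 nm emission); 500 nM antisense PNA as control.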

[12] = Confirmation and Secondary Assay for Modulators of Hemoglobin Beta Chain Splicing at IVS2 705 locus (AID 930); conditions: HeLa EGFP-705 splicing reporter, GFP fluorescence, 48 h; series mostly up to 46.1 µM;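 note: HeLa cells stably expressing the EGFP-705 splicing reporter; GFP fluorescence per well restored by corrected splicing of the IVS2-705 intron in EGFP; % of control where 0% means no effect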
In short: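 HeLa EGFP-705 reporter; 500 cells/well, o/n 37C 5% CO2; cpd 2 d; 488 ex/500-520 em laser scan; total peak GFP intensity/well. Ref: 500 nM […] antisense PNA.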

[13] = biological target: Ubiquitin carboxyl-terminal hydrolase 1 (Homo sapiens) (UniProt O94782); assay: Inhibitors of USP1/UAF1: Pilot qHTS (AID 504865); conditions: purified USP1/UAF1, Ub-rhodamine cleavage fluorescence; series mostly up to 114 µM;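 note: rhodamine fluorescence freed from ubiquitin-rhodamine substrate followed over time; top concentration of the series differs between compounds; % is set by controls: 0 for no effect and ±100 for the full control effect; nearly all actives have a fitted effect of over 35% in size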
In short: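 Deubiquitinase activity followed as kinetic rhodamine fluorescence release from 150 nM Ub-Rho. 1 nM USP1/UAF1 with compound, after 15 min room-temperature preincubation, in HEPES pH 7.8 buffer containing TCEP, EDTA, BSA and Tween-20.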

[14] = measured here: cell count channel max response
[15] = measured here: lipid channel max response

Chain of Ubiquitin carboxyl-terminal hydrolase 1 (Homo sapiens) (O94782 whole entry, looked up): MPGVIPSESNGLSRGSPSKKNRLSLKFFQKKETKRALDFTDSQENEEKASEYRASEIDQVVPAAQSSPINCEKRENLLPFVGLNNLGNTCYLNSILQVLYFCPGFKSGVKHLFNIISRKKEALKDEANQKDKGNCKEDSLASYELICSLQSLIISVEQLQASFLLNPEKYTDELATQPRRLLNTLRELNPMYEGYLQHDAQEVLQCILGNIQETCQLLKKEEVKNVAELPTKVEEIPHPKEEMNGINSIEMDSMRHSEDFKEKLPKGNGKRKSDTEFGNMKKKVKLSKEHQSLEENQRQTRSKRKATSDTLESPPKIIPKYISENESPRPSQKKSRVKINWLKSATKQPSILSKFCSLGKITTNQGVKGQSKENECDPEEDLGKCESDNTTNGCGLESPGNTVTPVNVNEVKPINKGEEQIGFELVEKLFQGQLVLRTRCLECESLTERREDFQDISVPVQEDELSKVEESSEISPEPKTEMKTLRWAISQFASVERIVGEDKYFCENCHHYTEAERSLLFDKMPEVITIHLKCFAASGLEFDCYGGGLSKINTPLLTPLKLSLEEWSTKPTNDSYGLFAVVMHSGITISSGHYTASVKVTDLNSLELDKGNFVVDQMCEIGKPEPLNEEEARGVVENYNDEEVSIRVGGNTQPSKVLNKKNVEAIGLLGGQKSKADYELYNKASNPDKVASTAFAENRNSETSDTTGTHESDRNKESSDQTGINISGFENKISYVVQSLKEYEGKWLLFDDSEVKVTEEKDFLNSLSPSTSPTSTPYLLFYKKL
Chain of Cytochrome P450 3A4 (Homo sapiens) (P08684 whole entry, looked up): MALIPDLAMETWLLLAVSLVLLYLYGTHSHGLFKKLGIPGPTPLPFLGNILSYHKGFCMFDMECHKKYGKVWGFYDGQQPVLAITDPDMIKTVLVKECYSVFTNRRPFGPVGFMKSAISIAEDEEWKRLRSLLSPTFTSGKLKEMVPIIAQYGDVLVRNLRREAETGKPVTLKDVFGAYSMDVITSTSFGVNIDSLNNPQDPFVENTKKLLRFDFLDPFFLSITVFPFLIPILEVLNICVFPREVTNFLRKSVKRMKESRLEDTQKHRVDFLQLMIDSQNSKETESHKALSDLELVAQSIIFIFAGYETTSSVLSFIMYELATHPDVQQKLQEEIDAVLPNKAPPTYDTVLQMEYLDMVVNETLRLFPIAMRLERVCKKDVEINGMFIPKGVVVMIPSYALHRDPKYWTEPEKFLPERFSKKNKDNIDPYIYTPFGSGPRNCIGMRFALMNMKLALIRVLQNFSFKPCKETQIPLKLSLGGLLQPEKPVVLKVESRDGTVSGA
Chain of Cytochrome P450 1A2 (Homo sapiens) (P05177 whole entry, looked up): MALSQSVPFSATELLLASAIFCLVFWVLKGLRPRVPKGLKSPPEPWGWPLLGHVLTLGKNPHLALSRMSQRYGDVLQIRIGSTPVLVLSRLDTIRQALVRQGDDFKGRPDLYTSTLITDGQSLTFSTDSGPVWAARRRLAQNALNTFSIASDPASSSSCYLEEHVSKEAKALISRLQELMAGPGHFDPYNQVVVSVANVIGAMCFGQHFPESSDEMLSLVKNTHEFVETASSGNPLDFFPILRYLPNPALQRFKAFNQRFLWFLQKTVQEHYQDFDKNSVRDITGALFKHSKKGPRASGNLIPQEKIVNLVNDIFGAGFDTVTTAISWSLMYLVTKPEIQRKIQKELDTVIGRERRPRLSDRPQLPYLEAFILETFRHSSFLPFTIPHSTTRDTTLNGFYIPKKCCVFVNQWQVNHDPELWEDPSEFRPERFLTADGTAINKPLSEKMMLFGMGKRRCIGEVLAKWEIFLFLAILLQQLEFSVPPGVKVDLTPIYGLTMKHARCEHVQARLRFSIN
Chain of Lysosomal acid glucosylceramidase (Homo sapiens) (P04062 whole entry, looked up): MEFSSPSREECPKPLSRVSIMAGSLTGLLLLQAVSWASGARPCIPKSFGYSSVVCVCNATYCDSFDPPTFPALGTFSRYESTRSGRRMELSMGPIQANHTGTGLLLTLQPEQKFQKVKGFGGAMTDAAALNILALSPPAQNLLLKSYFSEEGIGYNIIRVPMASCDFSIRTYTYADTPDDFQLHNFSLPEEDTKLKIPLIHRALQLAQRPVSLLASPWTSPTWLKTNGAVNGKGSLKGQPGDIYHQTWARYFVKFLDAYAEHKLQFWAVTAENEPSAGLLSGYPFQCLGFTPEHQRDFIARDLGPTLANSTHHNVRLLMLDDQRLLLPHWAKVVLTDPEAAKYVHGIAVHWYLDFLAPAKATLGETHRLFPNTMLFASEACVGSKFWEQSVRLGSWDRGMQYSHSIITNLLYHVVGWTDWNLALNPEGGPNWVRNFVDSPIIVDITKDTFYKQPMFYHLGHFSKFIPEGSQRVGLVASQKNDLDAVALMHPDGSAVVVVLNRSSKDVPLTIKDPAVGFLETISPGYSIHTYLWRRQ
Chain of Glucocorticoid receptor (Homo sapiens) (P04150 whole entry, looked up, the tested form may be a part): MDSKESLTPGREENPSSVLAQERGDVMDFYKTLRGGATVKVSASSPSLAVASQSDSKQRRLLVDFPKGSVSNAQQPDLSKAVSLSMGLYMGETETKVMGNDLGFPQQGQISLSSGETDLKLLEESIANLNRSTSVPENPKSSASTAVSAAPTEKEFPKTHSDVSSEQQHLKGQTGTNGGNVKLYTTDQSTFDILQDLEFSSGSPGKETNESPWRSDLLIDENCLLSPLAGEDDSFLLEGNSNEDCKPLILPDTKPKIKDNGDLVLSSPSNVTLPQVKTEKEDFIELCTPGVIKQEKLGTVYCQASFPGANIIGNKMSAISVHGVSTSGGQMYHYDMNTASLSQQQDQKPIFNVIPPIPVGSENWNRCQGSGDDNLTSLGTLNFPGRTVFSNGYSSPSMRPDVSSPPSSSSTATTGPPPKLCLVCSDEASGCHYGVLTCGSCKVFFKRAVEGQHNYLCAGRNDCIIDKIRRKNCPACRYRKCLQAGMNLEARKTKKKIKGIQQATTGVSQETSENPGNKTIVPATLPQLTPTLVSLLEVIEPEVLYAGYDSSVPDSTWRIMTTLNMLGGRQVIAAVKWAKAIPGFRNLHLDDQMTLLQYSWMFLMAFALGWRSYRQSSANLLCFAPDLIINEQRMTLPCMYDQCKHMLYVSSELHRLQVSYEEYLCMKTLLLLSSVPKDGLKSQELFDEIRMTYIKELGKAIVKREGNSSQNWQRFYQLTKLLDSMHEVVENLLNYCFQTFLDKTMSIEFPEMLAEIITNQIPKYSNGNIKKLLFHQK
Chain of 3',5'-cyclic-AMP phosphodiesterase 4B (Homo sapiens) (Q07343 whole entry, looked up): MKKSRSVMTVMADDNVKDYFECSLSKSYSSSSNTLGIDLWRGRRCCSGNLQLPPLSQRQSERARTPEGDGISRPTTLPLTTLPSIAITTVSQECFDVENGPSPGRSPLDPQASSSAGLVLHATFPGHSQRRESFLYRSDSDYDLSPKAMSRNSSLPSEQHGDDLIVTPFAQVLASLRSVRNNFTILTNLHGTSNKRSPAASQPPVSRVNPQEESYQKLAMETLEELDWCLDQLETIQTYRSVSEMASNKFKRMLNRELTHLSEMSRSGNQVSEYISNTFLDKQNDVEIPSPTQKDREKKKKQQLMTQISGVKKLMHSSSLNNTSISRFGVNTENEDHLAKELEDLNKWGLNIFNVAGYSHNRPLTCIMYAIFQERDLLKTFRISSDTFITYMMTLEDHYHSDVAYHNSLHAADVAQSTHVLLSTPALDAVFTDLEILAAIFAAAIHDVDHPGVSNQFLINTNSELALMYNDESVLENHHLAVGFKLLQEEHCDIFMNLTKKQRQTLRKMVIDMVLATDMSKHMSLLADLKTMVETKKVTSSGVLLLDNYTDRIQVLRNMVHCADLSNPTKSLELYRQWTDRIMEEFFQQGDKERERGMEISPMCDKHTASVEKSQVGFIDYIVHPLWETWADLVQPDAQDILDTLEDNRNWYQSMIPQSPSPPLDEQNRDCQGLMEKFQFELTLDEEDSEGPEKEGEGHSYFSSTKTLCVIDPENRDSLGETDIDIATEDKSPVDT

CN1CCCC2(CCN(C(=O)c3csnn3)CC2)C1
-6.49%: max response [8, 15]
-8.1%: max response [8, 14]
inactive: Potency [1] > 11.4 µM | outcome [2] | Potency [3] | activity change, negative = inhibition [4] -27.8% | Potency [5] > 46 µM | outcome [6] | Potency [7] | activity change, negative = inhibition [8] -1.92% | outcome [9]

COc1c2c(cc3c1OCO3)CC[N+](C)=C2
8.04%: max response [8, 14]
inactive: Potency [10] | Potency [11] | Potency [12] | activity change, negative = inhibition [8] 10.8% | Potency [13] | outcome [9]
18.3%: max response [8, 15]

— PubChem BioAssay (NCATS)
